An excerpt weighted towards active compounds, which were near 9.2% of everything screened.
ELG1 DNA repair = inhibitors of ELG1-dependent DNA repair in HEK293T cells | HEK293T ELG1-luciferase reporter, luminescence, 16 h; DNA damage induced by 5-fluorouridine | Potency, µM (highest dose often 46.1 µM), inactives show at the top dose activity change, negative = inhibition, usual class: inhibitors | 2.3% of 330,000 active; further: on the % scale 0 is the no-effect control and ±100 the full control effect; nearly all actives have a fitted effect of over 55% in size
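Reporter activity after DNA damage by 5-fluorouridine is monitored. Compound-treated cells incubate 16 hr at 37 °C, then ONE-Glo is added for 30 min before luminescence reading.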
NPC1 promoter act = activators of NPC1 promoter. Potency, µM (series often up to 9.22 µM), inactives show top-dose activation, usual class: activators. Huh7 NPC1 promoter luciferase reporter, 24 h. AID 485313. 2.4% of 320,000 active; further: % of control where 0% means no effect; nearly all actives have a fitted effect of over 60% in size
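Stably transfected Huh7 (NPC1 promoter→luciferase), 1500 cells/well in Opti-MEM + 10% FBS, 2 h settle, then compound 24 h at 37 °C. Luminescence after 10 min with Amplite reagent.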
SMN2 splice enh = SMN2 splice variant enhancement; HEK293 SMN2-luciferase splicing reporter, luminescence, 30-36 h; Potency, µM (titrated, usually from 46.1 µM), inactives show top-dose activity change, positive = activation, hits mostly activators; 2.8% of 210,000 active; AID 1458; further: % of control where 0% means no effect; nearly all actives have a fitted effect of over 55% in size
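HEK293 cells carry an SMN2 minigene-luciferase reporter in which exon 7 inclusion puts luciferase in frame. Cells were seeded at 2000 cells/well, attached for 10-12 hours, then exposed to compounds for 30-36 hours at 37C before ONE-Glo luminescence.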
ELG1 genotox = inducers of genotoxicity in HEK293T ELG1-luciferase cells; HEK293T ELG1-luciferase reporter, luminescence, 16 h; Potency, µM (titrated, usually from 46 µM), without a hit: at the highest dose activity change, positive = activation, usual class: activators; 1.3% of 330,000 active; further: % of control where 0% means no effect; nearly all actives have a fitted effect of over 60% in size
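After overnight (16 hr) compound treatment at 37 °C, ELG1-luciferase HEK293T cells were lysed with ONE-Glo; luminescence quantified 30 min later at room temperature.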
FLuc modulator = inhibits or activates purified firefly luciferase, miR-21 counter-screen; purified FLuc, Km substrates, luminescence inhibition; Potency, µM (series often up to 57.5 µM), for inactives: at the top dose activity change, negative = inhibition, hits mostly inhibitors; 6.9% of 360,000 active;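 further: plate controls were vehicle for no effect and reference inhibitor for full effect; nearly all actives have a fitted effect of over 55% in size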
Target sequence (P08659 whole entry, looked up): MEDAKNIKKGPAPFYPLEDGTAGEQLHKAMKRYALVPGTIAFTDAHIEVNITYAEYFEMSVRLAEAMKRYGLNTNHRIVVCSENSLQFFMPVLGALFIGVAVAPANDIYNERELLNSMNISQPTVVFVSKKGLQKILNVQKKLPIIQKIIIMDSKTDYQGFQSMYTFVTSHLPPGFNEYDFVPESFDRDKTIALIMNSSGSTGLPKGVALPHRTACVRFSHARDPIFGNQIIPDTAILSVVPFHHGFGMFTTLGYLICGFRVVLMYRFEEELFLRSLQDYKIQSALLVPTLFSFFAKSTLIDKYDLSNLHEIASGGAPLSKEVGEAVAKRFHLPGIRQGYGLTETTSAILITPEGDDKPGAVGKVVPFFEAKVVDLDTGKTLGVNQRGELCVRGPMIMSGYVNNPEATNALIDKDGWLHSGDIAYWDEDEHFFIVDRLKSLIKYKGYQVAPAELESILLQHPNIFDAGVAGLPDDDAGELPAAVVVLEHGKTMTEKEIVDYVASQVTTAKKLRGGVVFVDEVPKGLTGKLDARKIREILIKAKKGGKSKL
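Purified P. pyralis luciferase (10nM final) with 10uM D-luciferin and 10uM ATP (Km levels) in 50mM Tris acetate pH 7.5, 10mM Mg acetate, 0.01% Tween-20, 0.05% BSA; qHTS 6-point titration, ~60 µM downward; luminescence read.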
Rab9 prom act = activates the Rab9 promoter. Huh7 Rab9 promoter-luciferase reporter, luminescence, 24 h. Potency, µM (highest dose often 9.22 µM), inactives show top-dose activation, negative = inhibition, most hits filed as activators. 2.8% of 320,000 active. AID 485297; further: % of control where 0% means no effect; nearly all actives have a fitted effect of over 60% in size
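Rab9 promoter-driven luciferase in stably transfected Huh7 cells; 1500 cells/well rested 2 h, exposed to compound in DMSO for 24 h at 37 °C, 5% CO2. Luminescence read 10 min after adding luciferase reagent at ambient temperature.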
Active calls of the source: *; ? = inconclusive; . = not tested or not shown; [ ] = remark or other dose. The call rests on the fitted dose curve; in most records, active means well fitted curve in the direction sought with a large enough effect; inconclusive means small, poorly fitted or top-dose-only effect, or another doubt; inactive means no such curve, though single readings can be large; an effect the other way counts as inactive or inconclusive. Potency means the concentration at half of the fitted maximal effect.

SMILES	ELG1 DNA repair	NPC1 promoter act	SMN2 splice enh	ELG1 genotox	FLuc modulator	Rab9 prom act
C/C(=N\NC(=O)COc1ccccc1)c1ccc(O)cc1	?	18%	.	9%	?	21%
NS(=O)(=O)c1cc(C(=O)Nc2ccc3c(c2)CCC3)ccc1Cl	?	3.5µM*	.	10µM*	17µM*	4µM*
CCOc1ccccc1CNC(=O)C1CCN(S(=O)(=O)c2c(C)noc2/C=C/c2ccccc2F)CC1	.	.	.	.	2%	.
O/N=C\c1ccc(-c2ccccc2)o1	?	22%	13µM*	15%	13µM*	24%
Cc1ccc2nc(-c3ccc(NC(=O)c4ccccc4S(C)(=O)=O)cc3)sc2c1	.	.	.	.	21µM*	.
COc1ccc(-c2csc(-c3cc4ccccc4oc3=N)n2)cc1	21%	1%	5%	0%	5.4µM*	0%
Cc1cccnc1NC(=O)/C=C/c1ccc2c(c1)OCO2	?	2.5µM*	16µM*	?	19µM*	2.8µM*
COc1cccc(NC(=O)CNC(=O)Cn2c(C)cc3ccccc3c2=O)c1	.	.	7%	.	1%	.
COc1cc(OC)cc(-c2ncc3ccccn23)c1	-4%	1%	-6%	4%	17µM*	4%
Cc1ccc2c(C)c(C(=O)Nc3cccnc3)oc2c1	?	24%	-18%	?	6.7µM*	?
O=C(CN1C(=O)c2ccccc2C1=O)Oc1ccc(F)cc1	-14%	-2%	.	-3%	5%	5%
CC(C)=NNc1nc2sc3c(c2c(=O)[nH]1)CC(C)(C)OC3	7%	1%	0%	0%	15µM*	-4%
Cc1ccc(-c2csc(NC(=O)c3ccc(-c4ccccc4)cc3)n2)o1	-2%	17%	-45%	18µM*	4.3µM*	-8%
CCOC(=O)c1c(-c2ccccc2)nc2ccc(C)cn12	?	3.5µM*	5%	?	9.5µM*	2.2µM*
CCCC(=O)N1c2nc(C(C)C)nn2C2(CCCCC2)[C@@H]2CCCC[C@@H]21	.	.	.	.	-8%	.
Cc1cc([N+](=O)[O-])ccc1NC(=O)CSc1nccn1C	.	.	-27%	.	1%	.
COc1cc(CNc2ccc(N3CCCC3)cc2)cc(Cl)c1OC	13%	1%	-37%	3%	9.5µM*	14%
Fc1ccc(-c2cc3nc(-c4ccccc4)cc(N4CCOCC4)n3n2)cc1	?	-3%	1%	-6%	-1%	-1%
O=C(Nc1cccc(S(=O)(=O)N2CCCCC2)c1)c1ccc2ccccc2n1	-12%	-2%	-23%	2%	?	14%
CC1CCN(C(=O)c2cc(-c3ccc(Br)cc3)on2)CC1	.	.	-1%	.	4.8µM*	.
COc1ccc(CNC(=O)CCn2cccn2)cc1	.	.	.	.	4%	.
O=C(O)c1cccc(NC(=S)N/N=C/c2cccnc2)c1	?	?	16%	?	11µM*	?
Cc1ccccc1NC(=O)c1c(NC(=O)C(F)(F)F)sc2c1CCCCC2	.	.	-41%	.	11µM*	.
COc1ccc(-n2nc(C(=O)NCC(=O)Nc3ccccn3)c3ccccc3c2=O)cc1Cl	?	-8%	-11%	13%	0%	-2%
COc1ccc(CCNC(=O)C2c3ccccc3C(=O)N2CCC(C)C)cc1OC (stereo unspecified)	?	-3%	.	0%	-1%	-1%
SMILES	ELG1 DNA repair	NPC1 promoter act	SMN2 splice enh	ELG1 genotox	FLuc modulator	Rab9 prom act
Cc1ccccc1-c1cn(-c2ccccc2)c(=S)[nH]1	0%	1%	.	6%	-3%	-2%
O=C(CN1C(=O)c2ccccc2C1=O)[C@@H](O)CN1C(=O)c2ccccc2C1=O	.	.	7%[9.22 µM]	.	.	.
COc1ccc(N2CCN(CC(O)c3c[nH]c4ccc(OC)cc34)CC2C)cc1 (stereo unspecified)	23µM*	0%	-3%	-3%	0%	-3%
O=C(Cn1cc(SCc2ccc(Cl)cc2)c2ccccc21)N1CCOCC1	?	22%	?	1%	24µM*	30%
CCOC(=O)c1c(NC(=O)COC(=O)c2cccnc2OCC)sc(C(=O)N(CC)CC)c1C	7.3µM*	.	.	-6%	.	.
Cn1cc(Br)c(C(=O)n2cc(Br)cn2)n1	-13%	-1%	.	0%	?	-3%
O=C(NCCc1ccc(F)cc1)c1cccs1	?	2.8µM*	16µM*	?	12µM*	2.5µM*
Cc1c(C(=O)C(=O)N2CC=C(c3ccccc3)CC2)c2ccccc2n1C	-13%	-23%	0%	-1%	8%	-16%
COc1cccc(NC(=O)Nc2cc(-c3cn4cccnc4n3)ccc2OC)c1	.	.	8.9µM*	.	1.3µM*	.
CC(C)(C)OC(=O)CNC(=O)c1nc[nH]c1C(=O)NCc1ccc(CNC(=O)OC(C)(C)C)cc1	?	1%	.	-10%	-1%	0%
COC(=O)c1nn(-c2ccccc2)c(Sc2ccc(C)cc2)c1/C=N/O	?	-5%	-22%	-3%	9%	6%
CC1=NN(C(N)=S)C(=O)C1N=Nc1ccc(C)cc1C (stereo unspecified)	?	?	14µM*	11µM*	4.8µM*	?
CCc1sc(C(=O)NCCc2ccc(S(N)(=O)=O)cc2)cc1Br	-5%	-4%	-6%	5%	-1%	6%
Cc1c(/C=N\NC(=O)c2c[nH]c3ccccc23)cnn1C	?	2%	27%	6%	12µM*	14%
CC(=O)Nc1cccc(C(=O)N/N=C/c2ccc(F)cc2)c1	?	2.8µM*	27%[1.84 µM]	16µM*	6µM*	1.4µM*
COc1ccc(C(=O)OCC(=O)c2cc(OC)ccc2OC)c(OC)c1	-16%	2%	-7%	1%	?	0%
COc1ccc(NC(=O)c2cc3cc(OC)ccc3oc2=N)cc1	7%	9%	-22%	10%	9.5µM*	-1%
CCOc1ccc(-n2nc(C(=O)NC3CCCCC3)c3ccccc3c2=O)cc1	9%	1%	.	4%	5%	0%
CCCNC(=O)C(=O)NCC(c1ccc2c(c1)OCO2)N1CCOCC1 (stereo unspecified)	.	.	.	.	0%	.
Cc1ccc(NC(=O)C2CCN(c3nc(-c4ccc(C(C)C)cc4)no3)CC2)c(Cl)c1	.	.	.	.	21µM*	.
